# Measured values reported in article PMC4336329 (PLoS ONE, 2015).
# In all, about 310,000 compounds went through this assay and about 2,200 (0.71%) showed an effect of 50% or more. The effect is printed as a negative number. For the sample, strong results were picked, then their nearest neighbours and some compounds at random.
# Biological target: human ether-à-go-go-related gene (hERG) potassium channel (human, UniProt Q12809)
# Assay: primary screen, population patch clamp on CHO cells stably expressing hERG; higher = less effect of the substance
# Chain of human ether-à-go-go-related gene (hERG) potassium channel (Q12809 whole entry, looked up): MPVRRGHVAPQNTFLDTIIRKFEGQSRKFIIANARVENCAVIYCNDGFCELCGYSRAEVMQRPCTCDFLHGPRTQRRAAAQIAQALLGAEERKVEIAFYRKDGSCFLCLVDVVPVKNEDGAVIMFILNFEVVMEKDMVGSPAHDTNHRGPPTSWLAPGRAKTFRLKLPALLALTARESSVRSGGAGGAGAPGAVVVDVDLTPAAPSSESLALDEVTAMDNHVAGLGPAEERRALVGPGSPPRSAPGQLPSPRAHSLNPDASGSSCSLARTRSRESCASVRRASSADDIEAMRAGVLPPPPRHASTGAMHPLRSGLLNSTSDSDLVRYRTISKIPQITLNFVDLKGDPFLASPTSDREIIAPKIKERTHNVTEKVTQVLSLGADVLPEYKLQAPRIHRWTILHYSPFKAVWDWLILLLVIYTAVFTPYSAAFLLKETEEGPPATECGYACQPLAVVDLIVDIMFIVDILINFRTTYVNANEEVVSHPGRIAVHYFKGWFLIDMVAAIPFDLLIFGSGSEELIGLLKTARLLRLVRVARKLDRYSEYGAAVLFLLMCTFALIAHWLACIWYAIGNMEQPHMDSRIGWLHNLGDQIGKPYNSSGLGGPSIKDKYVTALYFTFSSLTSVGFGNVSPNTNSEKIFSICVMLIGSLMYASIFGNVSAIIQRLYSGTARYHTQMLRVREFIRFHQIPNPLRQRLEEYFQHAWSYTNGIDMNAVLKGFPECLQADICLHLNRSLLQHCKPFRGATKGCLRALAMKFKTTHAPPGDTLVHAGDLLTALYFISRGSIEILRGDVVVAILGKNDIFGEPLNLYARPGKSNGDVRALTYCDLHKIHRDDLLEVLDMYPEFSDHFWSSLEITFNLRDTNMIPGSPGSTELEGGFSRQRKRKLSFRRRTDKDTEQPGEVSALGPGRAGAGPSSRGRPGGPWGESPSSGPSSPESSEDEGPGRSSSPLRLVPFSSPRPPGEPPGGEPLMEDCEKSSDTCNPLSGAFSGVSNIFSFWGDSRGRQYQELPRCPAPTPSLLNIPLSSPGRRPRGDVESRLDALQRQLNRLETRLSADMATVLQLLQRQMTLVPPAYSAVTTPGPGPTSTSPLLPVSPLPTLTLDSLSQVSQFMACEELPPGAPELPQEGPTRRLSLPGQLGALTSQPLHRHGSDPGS
row,Structure (SMILES),"hERG current change (%, negative = inhibition) at 1uM"
1,Cc1c(C(=O)N2CCC3(CC2)CC(=O)c2ccccc2O3)cccc1[N+](=O)[O-],-83.9%
2,O=C(Nc1ccc(F)c(Cl)c1)Nn1cnnc1,0.762%
3,O=S(=O)(Nc1ccc(-c2ccc3nncn3n2)cc1)c1cccc(F)c1,14.1%
4,Cc1cc(N2CCN(Cc3nc(-c4ccc(Cl)cc4)oc3C)CC2)cc(C)n1,-57.8%
5,CCOc1ccc(NC(=O)CN2CCN(CC(=O)Nc3ccc(C(N)=O)cc3)CC2)cc1,-36.9%
6,CS(=O)(=O)Nc1ccc(C2=NN(C(=O)c3ccco3)C(c3ccc(F)cc3)C2)cc1 (stereo not shown),-44.7%
7,CC(=O)CCC(=O)NCCc1ccccc1F,5.68%
8,COc1ccc(C(=O)NC(=S)Nc2ccc(S(=O)(=O)Nc3cc(OC)nc(OC)n3)cc2)cc1,13.7%
9,Cc1ccc(-n2nnnc2SCc2ccc(C(=O)O)cc2)cc1C,-80.9%
10,Brc1ccc(C=Nc2ccc3c(c2)OCCOCCOCCO3)s1,-58.3%
11,O=S(=O)(Nc1nc2ccccc2nc1NCCN1CCOCC1)c1cccc(Cl)c1,8.11%
12,COc1cccc(NC(=O)c2cc3c(=O)n4ccccc4nc3n(CC(C)C)c2=N)c1,-87.5%
13,C=CCN(CC=C)C(=O)C(=O)c1ccn(-c2c(C)csc2C(=O)OC)c1,-59.3%
14,Cn1c(CCN2CCCC2)nc2cc(NS(=O)(=O)c3ccc(Cl)cc3)ccc21,-62%
15,CCOC(=O)c1c(NC(=S)Nc2ccc(F)cc2)sc2c1CCC2,-21.8%
16,COc1ccc(-c2[nH]ncc2CN2CCC(OCc3ccccc3)CC2)c(F)c1,-64.5%
17,Cc1nc(Nc2ccc3c(c2)OCCO3)c2c(C)c(C)sc2n1,-8.61%
18,COc1cccc(-c2cccc(NC(=O)C3CCN(C4CCOCC4)CC3)c2)c1,-14.6%
19,Cn1nc(C(=O)NCCCN2CCCCC2)c2c1-c1ccccc1SC2,-24.8%
20,COc1cccc(CN2CCC(C(=O)N3CCN(c4ccccc4F)CC3)CC2)c1,-20.8%
21,COc1ccc(S(=O)(=O)N2N=C(c3ccc(NS(C)(=O)=O)cc3)CC2c2ccco2)cc1 (stereo not shown),-69.6%
22,COc1ccc(Cc2nnc(NC(=O)Nc3ccccc3F)s2)cc1,15.2%
23,O=[N+]([O-])c1nn(-c2ccccc2)n(O)c1=NC1CCN(Cc2ccccc2)CC1,-16%

row,Structure (SMILES),"hERG current change (%, negative = inhibition) at 1uM"
1,COc1ccc(CCNC(=O)CN2C(=O)NC(Cc3c[nH]c4ccccc34)C2=O)cc1 (stereo not shown),9.58%
2,CC(NC(=O)C1CCC1)c1ccc2c(c1)OCO2 (stereo not shown),-3.43%
3,COc1cc(NC(=O)c2sc3nc(C)nc(N4CCOCC4)c3c2C)cc(OC)c1OC,30.1%
4,COC(=O)C1=NN(N=O)C2(CC(=O)N(c3cc(C)cc(C)c3)C2=O)C1 (stereo not shown),9.48%
5,CC1(c2ccc([N+](=O)[O-])cc2)Nc2ccccc2S1 (stereo not shown),10.9%
6,CN1CCN(C(=O)c2cnn(-c3ccccc3)c2NC(=O)c2ccccc2Br)CC1,15.2%
7,C#Cc1ccc(CN2CCN(CCCc3ccccc3)C(CCO)C2)cc1 (stereo not shown),-14.1%
8,CCOC(=O)c1ccc(NC(=S)N(CCCN2CCCCC2)Cc2ccco2)cc1,-71.3%
9,COC(=O)c1cc(S(=O)(=O)N2CCCCCC2)c[nH]1,12.4%
10,CCC(CC)C(=O)c1c[nH]c(C(=O)NCc2ccncc2)c1,10%
11,CN(C)C1(CNC(=O)Nc2ccc(Cl)c(Cl)c2)CCCCC1,3.77%
12,CN(C)c1nc2ccccc2c(N)c1-c1ccccc1.O=C(O)C(=O)O,-39.7%
13,OCC1(CCCc2ccccc2)CCN(Cc2cc(F)ccc2F)CC1,-6.63%
14,COc1ccc(C(=O)C2CCCN(C3CSCCSC3)C2)c(OC)c1 (stereo not shown),-4.62%
15,COc1ccc(N2CCN(CC(O)COc3cc(C)cc(C)c3)CC2)cc1.Cl (stereo not shown),-17.5%
16,C=CCn1c(SCC(=O)N2CCc3ccccc3C2)nc2sc(CC)cc2c1=O,10.8%
17,CC[n+]1c(/C=C/C=C/c2ccc(N(C)C)cc2)sc2ccccc21.[O-][Cl+3]([O-])([O-])[O-],-29%
18,CCc1cccc(C)c1NC(=O)CC1Oc2ccc(C)cc2NC1=O (stereo not shown),11.9%
19,CN(CC1CCN(CCc2cccc(C(F)(F)F)c2)CC1)C(=O)c1ccc(F)cc1,-60%
20,CCC(CC)c1nnc(NC(=O)c2cccc(S(=O)(=O)N3CCc4ccccc43)c2)s1,13.3%
21,COc1ccc2oc(=O)cc(-c3cc4ccccc4o3)c2c1,-1.03%
22,Cc1nn(C)c(C(=O)N2CCc3ccccc32)c1Br,4.79%
23,COCCNc1c(-c2cc3ccc(C)c(C)c3[nH]c2=O)nc2ccccn12,-77%

row,Structure (SMILES),"hERG current change (%, negative = inhibition) at 1uM"
1,COCc1ccc(C(=O)N(C)CC2CCCN(CCc3ccc(Cl)cc3)C2)o1 (stereo not shown),-65.1%
2,CCc1cc(=O)oc2cc(C)cc(OCC(=O)NCCCn3ccnc3)c12,-7.42%
3,COc1ccccc1N(C)S(=O)(=O)c1ccc(Cl)c(C(=O)NC2=NCCS2)c1,21.6%
4,CS(=O)(=O)N(Cc1ccco1)CC(O)Cn1c2ccccc2c2ccccc21 (stereo not shown),15%
5,O=C(c1ccc(-c2ccc([N+](=O)[O-])cc2)o1)N1CCCCC1,-10.5%
6,Cc1nc(-c2ccccc2)nc2[nH]c(C(C)C)cc(=O)c12,-5.88%
7,O=C(NCc1cccs1)c1cc(S(=O)(=O)N2CCOCC2)c(Cl)cc1Cl,-78.4%
8,COc1ccc(CCC(=O)N2CCN(C3CCCCC3)CC2)cc1,-56.7%
9,COc1cc2c(cc1OC)CN(Cc1cc(=O)n3c(-c4ccccc4)csc3n1)CC2,14.9%
10,Cl.O=C(CCN1CCN(c2ccccc2F)CC1)c1ccc(Br)cc1,-40%
11,Cc1ccc(-c2cc3ccccc3nc2N2CCOCC2)cc1,9.78%
12,CCOC(=O)C1(CCCc2ccccc2)CCN(CCCn2cccn2)CC1,-84.6%
13,CS(=O)(=O)Nc1ccc(Cc2noc(-c3ccc4[nH]cc(CCN)c4c3)n2)cc1.O,18.4%
14,COc1ccc(NC(=S)N(CCCN2CCOCC2)C(C)c2cc3cccc(OC)c3o2)cc1 (stereo not shown),3.7%
15,Cc1cccn2c(=O)c3cc(C#N)c(=NC(=O)c4ccncc4)n(CCCOC(C)C)c3nc12,-89.7%
16,CCCC(=O)Nc1cc(C(=O)O)ccc1Sc1ccc(C)cc1,10.9%
17,O=C1CC2(CCN(C(=O)c3cccc(F)c3)CC2)Oc2ccccc21,-32.6%
18,O=C(CCS(=O)(=O)c1ccc(Br)cc1)N1CCN(c2ccccc2Cl)CC1,2.11%
19,COC(=O)c1[nH]c2ccc(C)cc2c1NC(=O)CCN1CCN(Cc2ccc3c(c2)OCO3)CC1,-33%
20,COc1cc(CN2CCC(Oc3cc(C(=O)NC4CC4)ccc3OC)CC2)cc(OC)c1,-62%
21,CCCCON1C(=O)c2cccc3cccc(c23)C1=O,8.5%
22,CCOC(=O)c1cnc2c(C(=O)OC)cccc2c1NCc1ccco1,-71.4%
23,CC(=O)Nc1ccc(NC(=O)C2CCN(C(=O)c3ccc([N+](=O)[O-])cc3)CC2)cc1,22.3%

row,Structure (SMILES),"hERG current change (%, negative = inhibition) at 1uM"
1,OC(COc1ccc2c(c1)CCC2)CN1CCN(c2ccccc2F)CC1 (stereo not shown),5.87%
2,CCOC(=O)C1(Cc2ccc(Cl)cc2)CCN(Cc2ccon2)CC1,5.86%
3,CC(C)c1csc(CN2CCN(Cc3ccccc3)C(CCO)C2)n1 (stereo not shown),10.1%
4,Cl.OC(COc1ccc(Cl)cc1)CN1C2=NCCCN2c2ccccc21 (stereo not shown),-82%
5,COCCCNC(=O)c1ccc(OC)c(OC2CCN(C(C)C)CC2)c1,14.6%
6,CCOC(=O)N1CCN(C(=O)C2CCCN(c3nc4ccc(OCC)cc4s3)C2)CC1 (stereo not shown),-3.97%
7,Cn1nc(C(F)(F)F)cc1C(=O)O,17.3%
8,Cc1ccc(S(=O)(=O)N(CC(=O)NCc2cccnc2)c2ccc(F)cc2)cc1,-38.1%
9,COC(=O)C(CC(C)C)NC(=O)c1ccc([N+](=O)[O-])cc1 (stereo not shown),0.193%
10,O=C(N/N=C/c1cn(-c2ccccc2)nc1-c1cccnc1)c1cccnc1,-26.3%
11,COc1ccc(NC(=O)c2ccc(NC(=O)c3cccs3)cc2)cc1,0.302%
12,COC(=O)[C@@H](NC(=O)c1ccccc1)[C@@H](C)O,5.85%
13,O=C(CN1CCC(C(=O)c2ccc(F)cc2)CC1)Nc1ccc(F)cc1,-31.6%
14,CCCC(=O)N1CCN(c2ccc(NC(=O)c3ccc(N4CCCC4)c([N+](=O)[O-])c3)cc2Cl)CC1,-8.46%
15,CCCCCCC(O)(CCN1CCCCC1)c1ccccc1.Cl (stereo not shown),-17.1%
16,Cc1ccc(C2C(=O)N(C3CCC(C)CC3)CC(=O)N2C2CCCC2)cc1 (stereo not shown),-13.1%
17,CCn1ccnc1CN1CCC(CO)(CCOc2ccccc2)CC1,13.1%
18,Cc1ccc(-c2ccnc3c(Cl)c(C)nn23)cc1,13.3%
19,Cc1oc(-c2ccccc2F)nc1CN1CCC(C(=O)NCc2ccco2)CC1,-9.53%
20,Cc1[nH]c2ccccc2c1C(=O)/C=C/c1ccccc1Cl,14.6%
21,CCOc1ccccc1NC(=O)CSc1nnc(-c2ccco2)o1,8.2%
22,COc1cc2c(cc1OC)C1Cc3ccc(OC)c(OC)c3C[N+]1([O-])CC2 (stereo not shown),14.1%
